SMILES strings stand for the structures. Hit rate of the full screen: of about 360,000 compounds, about 130 (0.036%) were called active. Only a selection was taken, and actives are over-represented in it overall. Unmarked numbers belong to inactive results. Rule as the data show it: active = potentiation above about 30%; inactive = the rest.

Chain of D(1A) dopamine receptor (Homo sapiens) (P21728 whole entry, looked up): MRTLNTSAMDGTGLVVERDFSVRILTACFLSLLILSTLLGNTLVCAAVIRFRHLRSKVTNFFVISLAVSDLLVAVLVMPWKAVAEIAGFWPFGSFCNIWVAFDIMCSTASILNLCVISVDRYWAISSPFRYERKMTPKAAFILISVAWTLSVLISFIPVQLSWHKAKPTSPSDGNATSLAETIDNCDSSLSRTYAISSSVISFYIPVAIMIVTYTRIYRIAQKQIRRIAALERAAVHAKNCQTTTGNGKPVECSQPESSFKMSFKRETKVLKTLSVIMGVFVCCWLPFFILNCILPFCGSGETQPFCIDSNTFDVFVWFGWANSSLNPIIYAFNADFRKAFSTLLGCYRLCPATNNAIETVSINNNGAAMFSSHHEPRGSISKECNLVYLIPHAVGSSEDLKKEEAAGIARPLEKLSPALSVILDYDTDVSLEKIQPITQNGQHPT

The target of this assay is D(1A) dopamine receptor (Homo sapiens) (UniProt P21728). Nature of the assay: Potentiators of Human D1 Dopamine Receptor: qHTS. Also: 0% is about no effect. Conditions: HEK293 TREx D1 cells, calcium flux, dopamine EC20 potentiation; at 10 µM; hits give high values. The source says:
Dopamine receptors (DARs) are involved in the etiology and/or therapy of a number of neuropsychiatric and endocrine disorders. For instance, all receptor-based antiparkinsonian drugs work via stimulating the D1 DAR subtype whereas all FDA-approved antipsychotic agents are antagonists of this receptor. […] There are three different types of allosteric modulators that we are seeking, two of which will stimulate or augment receptor signaling, allosteric agonists and potentiators, while the third, allosteric antagonists, will attenuate receptor signaling. The present primary screening assay measures compound potentiation of an EC20 dopamine response by tracking calcium flux in a […], inducible Hek293 Trex D1 cell line.
NIH Chemical Genomics Center [NCGC]
NIH Molecular Libraries Probe Centers Network [MLPCN]
Assay Submitter (PI): David Sibley
Freshly passaged cells are plated in 1536 well black, clear bottom plates at a density of 4000 cells/well in 3 ul of complete media containing 1x tetracycline inducer. After an overnight incubation at 30 C in 5% CO2, cells are loaded with 2 ul of the no wash Calcium Assay Kit (ABD Bioquest) and incubated at room temperature for 30 to 90 minutes. A 10 cycle (1 second/cycle) baseline measurement is taken and then the FDSS online 1536 pintool delivers 23 nl of compound library (as well as dopamine controls) to the plate. The plate is measured for kinetically at 1 cycle/sec for 180 seconds and is considered to be the agonist portion of the assay (eg, compounds which activate a positive calcium response during this portion are flagged as potential agonists). Following the 180 second read, 1 ul of an EC20 of dopamine is delivered by an onboard pipette head. Measurements are taken kinetically for an additional 180 seconds.
Regarding `O=C1C2(Cl)C3(Cl)C4(Cl)C(Cl)(Cl)C5(Cl)C3(Cl)C1(Cl)C5(Cl)C24Cl` (stereo not given), the potentiation is 54.8% (active).

Take `COP(=O)(NS(=O)(=O)c1ccccc1)OC`: the potentiation is -2.85%.

On to `Cc1cccc(-n2c(O)c(C=NC34CN5CN(CN(C5)C3)C4)c(=O)[nH]c2=O)c1`, for which the potentiation was -1.15%.

Consider `CNC(=O)O/N=C(\N)Cc1csc2ccccc12`, for which the potentiation was -9.15%.

With `Clc1cccc(Cl)c1Cl`, the potentiation was -1.55%.

The record behind these values is PubChem BioAssay AID504651 (National Center for Advancing Translational Sciences (NCATS), 2011).
